The text below walks through data of PubChem BioAssay (Tox21).

Records with an inconclusive call do not appear. The source made the active and inactive calls. Calls come from the whole dose curve; as a rule, active = well fitted activation curve with a large enough effect in the signal ratio in the repeat runs (not every such curve was filed as active); inconclusive = weak or mixed curves; inactive = flat fitted curve, though single readings scatter; the % refers to the signal ratio.
% is set by controls: 0 for no effect and ±100 for the full control effect.

The test in a line: qHTS assay to identify small molecule agonists of H2AX (AID 1224845). The following applies: CHO-K1 phospho-H2AX Ser139 HTRF, 3 h; series mostly up to 154 µM; activation (H2AX phosphorylation): at the top concentration. An excerpt: National Center for Advancing Translational Sciences [NCATS]
NIH Chemical Genomics Center [NCGC]
U.S. Environmental Protection Agency [EPA]
National Institutes of Environmental Health Sciences [NIEHS]
National Toxicology Program [NTP]
U.S. Food and Drug Administration [FDA]
HTRF phospho-H2AX (Ser139) assay (Cisbio Bioassays, US) enables the quantitative detection of the histone variant H2AX when phosphorylated on serine 139. When double-stranded DNA breaks, either by ionizing radiation or endogenous physiological processes, H2AX becomes phosphorylated at Ser139. This phospho-Ser139 serves as a sensitive biomarker for the detection of such breaks, localizing the site of DNA repair. So, HTRF phospho-H2AX Ser139 is a pertinent assay to study genome stability, the cell cycle, DNA repair, and it serves as a biomarker for cancer, and to understand aging. Wild type CHO-K1 cells were used to identify the inducers of Phospho-H2AX Ser 139 from the Tox21 10K compound collections.
Tox21 Assay Protocol Summary:
The CHO-K1 cells suspended in culture medium containing 10% FBS were dispensed at 1000 cells/ 3 ul/well in 1536-well white wall/solid bottom plates (Greiner Bio-One North America, NC) using a Multidrop Combi (Thermo Fisher Scientific Inc., Waltham, MA). After the assay plates were incubated at 37C overnight, 23 nl of compounds at 15 concentrations (from 5-48 columns) or positive control (from 1 to 4 columns) were transferred to the assay plates using a Pintool station (Wako, San Diego, CA) into each well resulting in a final DMSO concentration of 0.76%. After 3hr incubation at 37C, 1 uL/well Supplemented Lysis buffer (diluted 100 fold blocking reagent in lysis buffer) (HTRF Phospho-H2A.X (S139) Assay kit from Cisbio US Inc., Bedford, MA) was added using a Flying Reagent Dispenser (FRD) (Aurora Discovery, CA). After 10sec spin at 1000 rpm in a plate centrifuge, the assay plates were incubated at room temperature for 30 min. Then followed by the addition of 1 uL/well detection buffer (containing a mixture of two antibodies, one labeled with cryptate, Anti pH2AX (S139)-K and another labeled with d2, Anti H2AX-d2) using FRD. After incubation at room temperature for 24 hr, the time resolved fluorescence at excitation 320 nm and emissions at 665 nm and 620 nm was measured using an Envision plate reader (PerkinElmer, Waltham, MA).
On the technique in general: Quantitative high-throughput screening tests each substance at several concentrations.
Turning to `CCCCCCCCN(C)C`, the “activation (H2AX phosphorylation)” value was 2.16% (inactive).

Consider `CCOc1ccc(NC(=O)CC(C)=O)cc1`, for which the “activation (H2AX phosphorylation)” value was -1.61% (inactive).

Take `CCCCCOC(=O)COc1cc(N2C(=O)C3=C(CCCC3)C2=O)c(F)cc1Cl`: the “activation (H2AX phosphorylation)” value is -0.129% (inactive).

As for `NC(=S)N/N=C/c1cccnc1`, the “activation (H2AX phosphorylation)” value was -2.86% [at 70.9 µM] (inactive).

Take `CCCCCC/C=C/C=O`: the “activation (H2AX phosphorylation)” value was 0.996% (inactive).

Regarding `Cc1ccc(C(=O)C(C)CN2CCCCC2)cc1` (stereo not given), the “activation (H2AX phosphorylation)” value is 0.0586% [at 70.9 µM] (inactive).

In the case of `O=C(Cl)c1ccc([N+](=O)[O-])cc1`, the “activation (H2AX phosphorylation)” value is -2.25% (inactive).

Turning to `Cc1ccc(C(N)=O)cc1N`, the “activation (H2AX phosphorylation)” value was -0.821% (inactive).

For `CN(C(=O)CCCOc1ccc2[nH]c(=O)ccc2c1)C1CCCCC1`, the “activation (H2AX phosphorylation)” value is 0.705% [at 70.9 µM] (inactive).

Regarding `FC(F)(F)C(F)(F)C(F)(F)C(F)(F)C(F)(F)C(F)(F)CCI`, the “activation (H2AX phosphorylation)” value is -2.47% [at 70.9 µM] (inactive).

On to `O=C(O)C1CCC(C(=O)O)CC1` (stereo not given), for which the “activation (H2AX phosphorylation)” value was -0.0281% (inactive).

In the case of `C[C@H](CCC(=O)O)[C@H]1CC[C@H]2[C@@H]3[C@H](O)C[C@@H]4C[C@H](O)CC[C@]4(C)[C@H]3CC[C@]12C`, the “activation (H2AX phosphorylation)” value is 3.54% (inactive).

For the compound `CCCC(=O)OCC`, the “activation (H2AX phosphorylation)” value is -2.93% (inactive).

`CCCCCCCCCCCCCCCC(=O)OC/C=C(C)/C=C/C=C(C)/C=C/C1=C(C)CCCC1(C)C`: the “activation (H2AX phosphorylation)” value is 0.0506% (inactive).

In the case of `Oc1ccc(O)c2c(O)cccc12`, the “activation (H2AX phosphorylation)” value was -1.62% (inactive).

For `Cn1c(=O)c2c(ncn2CC(O)CO)n(C)c1=O` (stereo not given), the “activation (H2AX phosphorylation)” value is -0.715% [at 70.9 µM] (inactive).

With `O=C(Cl)c1c(Cl)cccc1Cl`, the “activation (H2AX phosphorylation)” value is 1.49% (inactive).

As for `CC(=O)/C(C)=C/C1C(C)=CCCC1(C)C` (stereo not given), the “activation (H2AX phosphorylation)” value is 0.98% (inactive).

With `NCc1ccccc1`, the “activation (H2AX phosphorylation)” value is -3.04% (inactive).

As to `Cc1nc2ccccc2n1Cc1ccc(Cl)cc1`, the “activation (H2AX phosphorylation)” value is 0.295% [at 70.9 µM] (inactive).

As to `O=C1CCCCCO1`, the “activation (H2AX phosphorylation)” value is -1.96% (inactive).

Take `CC(=O)[C@@]1(O)CC[C@H]2[C@@H]3C[C@H](C)C4=CC(=O)CC[C@]4(C)[C@H]3CC[C@@]21C`: the “activation (H2AX phosphorylation)” value is -4.96% [at 70.9 µM] (inactive).

Regarding `Cc1cc(NC(=O)C(=O)O)cc(C)c1Oc1ccc(O)c2c1CCC2`, the “activation (H2AX phosphorylation)” value is 2.1% (inactive).

For `CC(O)C1CCCCC1` (stereo not given), the “activation (H2AX phosphorylation)” value is 0.925% (inactive).

Regarding `CC(C)CC=O`, the “activation (H2AX phosphorylation)” value is 2.68% (inactive).

Regarding `CN(C)CCCNCCCN`, the “activation (H2AX phosphorylation)” value is -0.0061% (inactive).

In the case of `Cc1ccc(C)o1`, the “activation (H2AX phosphorylation)” value was -0.153% (inactive).

On to `Nc1nc(CC(=O)O)cs1`, for which the “activation (H2AX phosphorylation)” value was -2.11% (inactive).

For the compound `Cc1ccc(O)c([C@H](CCN(C(C)C)C(C)C)c2ccccc2)c1`, the “activation (H2AX phosphorylation)” value was -1.14% [at 70.9 µM] (inactive).

As to `CC[C@H](C)[C@@H](C(=O)O)n1sc2ccccc2c1=O`, the “activation (H2AX phosphorylation)” value is 4.63% (inactive).

Consider `CCCCCOC(=O)c1ccc(O)cc1`, for which the “activation (H2AX phosphorylation)” value is -1.76% (inactive).

As for `CCCCOC(O)CC` (stereo not given), the “activation (H2AX phosphorylation)” value is -2.02% (inactive).

For `CCN(CC)C(C)=O`, the “activation (H2AX phosphorylation)” value is 1.24% (inactive).

Turning to `NC[C@H]1O[C@H](O[C@H]2[C@H](O)[C@@H](O[C@H]3O[C@H](CO)[C@@H](O)[C@H](N)[C@H]3O)[C@H](N)C[C@@H]2N)[C@H](O)[C@@H](O)[C@@H]1O`, the activation (H2AX phosphorylation) is -0.622% [at 14 µM] (inactive).

Take `CC(C)(C)c1ccc(S)cc1`: the “activation (H2AX phosphorylation)” value is -2.68% (inactive).

For `CCN(CC)CCc1nc(-c2ccccc2)no1`, the “activation (H2AX phosphorylation)” value was 1.44% [at 70.9 µM] (inactive).

As for `N#Cc1c(F)cccc1F`, the “activation (H2AX phosphorylation)” value is 1.57% (inactive).

Take `CCOC(=S)SSC(=S)OCC`: the “activation (H2AX phosphorylation)” value was 0.618% (inactive).

In the case of `Cc1ccccc1N=Nc1ccc(N=Nc2c(O)ccc3ccccc23)c(C)c1`, the “activation (H2AX phosphorylation)” value is -0.0684% [at 70.9 µM] (inactive).

With `COC(=O)C(C)=O`, the “activation (H2AX phosphorylation)” value was -0.301% (inactive).
